# From PubChem BioAssay
# Several values for one entry are separate records, joined by “and”; a condition that tells them apart may be missing. Equal values may be shown once. Inconclusive results are not listed. Some compounds were tested as several samples or in several runs, with calls that do not always agree. Activity calls are given as the source filed them.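 Rule for the calls, unless noted: active = normalized viability below 100% at a tested concentration; inactive = the rest.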
# What was measured:
# [1] = growth inhibition of DIPG glioma cells, dose response, cell-based, SU-DIPG-XVII, MIPE5.0, CellTiter-Glo, qHTS (AID 1347060; cut-off not given, nearly all actives have AC50 up to about 26 µM;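 note: cells exposed to compound for 48 hours before viability readout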); conditions: SU-DIPG-XVII viability, CellTiter-Glo ATP luminescence
# [2] = growth inhibition of DIPG glioma cells, dose response, cell-based, JHH-DIPG-1, MIPE4.0, CellTiter-Glo, qHTS (AID 1347062; cut-off not given, nearly all actives have AC50 up to about 27 µM;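 note: cells exposed to compound for two days before readout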); conditions: JHH-DIPG-1 viability, CellTiter-Glo ATP luminescence
# [3] = growth inhibition of DIPG glioma cells, dose response, cell-based, SU-DIPG-IV, MIPE4.0, CellTiter-Glo, qHTS (AID 1347063; cut-off not given, nearly all actives have AC50 up to about 30 µM;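 note: compound exposure lasted 48 hours before the viability readout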); conditions: SU-DIPG-IV viability, CellTiter-Glo ATP luminescence
# [4] = growth inhibition of DIPG glioma cells, dose response, cell-based, SU-DIPG-XIII, MIPE5.0, CellTiter-Glo, qHTS (AID 1347064; cut-off not given, nearly all actives have AC50 up to about 23 µM;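 note: cells exposed to compound for 48 hours before the viability read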); conditions: SU-DIPG-XIII viability, CellTiter-Glo ATP luminescence
# [5] = viability loss in pontine glioma line – cell-based, SU-DIPG-XXV, MIPE5.0, CellTiter-Glo, qHTS, dose response (AID 1347065; cut-off not given, nearly all actives have AC50 up to about 26 µM;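 note: cells exposed to compound for 48 hours before ATP readout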); conditions: CellTiter-Glo ATP luminescence
# [6] = sensitizers of A549 cells to miR-34 induction, primary screen, imaging, A549 dox-inducible miR-34, nuclei and caspase counts (AID 1347080;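 active = compounds whose cell count with miR-34 switched on is under 0.7 times the count with it off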); conditions: A549 miR-34 inducible, Hoechst nuclei count, 48 h
# [7] = modifiers of HSF1 nuclear foci, imaging, Selleck Cancer Library (AID 1347162; in the data active = plate-normalised HSF1 focus index below about 0.46); conditions: human cells, at 10 µM; SSMD: measured here: HSF1 foci SSMD mean; cell count: measured here: cell number; plate-normalised HSF1 focus index: stronger effect = lower value
# [8] = survival rescue of mitochondrial mutant cells in low glucose, primary screen, MELAS cybrids, Rieske KO mouse fibroblasts, CellTiter-Glo (AID 1508586;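 active = mean z-score across replicates of 1.96 or higher in either the MELAS or the Rieske mutant cell line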;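 note: z relative to plate mean and SD of compound and empty wells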)
# [9] = ovarian cancer cell viability with rucaparib, profiling panel, oncology-focused library, rucaparib conditional (AID 1508598); conditions: patient-derived ovarian cancer cells, CellTiter-Glo viability, 144 h, stronger effect = lower value
# [10] = JHH-DIPG-1 glioma cell viability, MIPE5.0 library, CellTiter-Glo luminescence, qHTS (AID 1347067; cut-off not given, nearly all actives have AC50 up to about 26 µM;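 note: cells exposed to compound for 48 hours before readout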); conditions: JHH-DIPG-1 glioma viability, CellTiter-Glo ATP luminescence
# [11] = LFS_MB_P medulloblastoma growth inhibition, cell-based, chromothripsis tumors, cisplatin or BGB combos (AID 1671449; in the data active = inhibition above about 80%;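 note: cells exposed for 96 hours; 0% = vehicle DMSO and 100% = killing by high DMSO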); conditions: LFS_MB_P medulloblastoma cells
# [12] = HDN33 neuroblastoma growth inhibition, cell-based, chromothripsis tumors, cisplatin or BGB combos (AID 1671450; in the data active = inhibition above about 80%;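 note: cells exposed to compound for four days; 0% = vehicle DMSO and 100% = cell killing by high DMSO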); conditions: HDN33 neuroblastoma cells, stronger effect = higher value
# [13] = ICB984 medulloblastoma cell growth inhibition, synergistic combos for chromothripsis tumors, cisplatin or BGB combos (AID 1671451; call rule not given here;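 note: cells exposed for 96 hours before readout; 0% = vehicle DMSO and 100% = killing by high DMSO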); conditions: ICB984 medulloblastoma cells, drug combinations, stronger effect = higher value
# [14] = HTB85 osteosarcoma cell growth inhibition, synergistic combos for chromothripsis tumors, BGB or cisplatin IC20 combos (AID 1671453; in the data active = inhibition above about 80%;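 note: cells exposed for 96 hours before readout; 0% = vehicle DMSO and 100% = high DMSO killing control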); conditions: HTB85 osteosarcoma cells, drug combinations, stronger effect = higher value
# [15] = MDA-MB-436 breast carcinoma cell growth inhibition, synergistic combos for chromothripsis tumors, BGB or cisplatin combos (AID 1671458; call rule not given here;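 note: cells exposed for 96 hours; 0% = vehicle DMSO and 100% = killing by high DMSO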); conditions: MDA-MB-436 breast carcinoma growth inhibition, drug combinations, stronger effect = higher value
# [16] = growth inhibition of BT084 medulloblastoma cells, cell-based, ICGC_MB145, cisplatin and BGB IC40 combos (AID 1671461; in the data active = inhibition above about 80%;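 note: cells exposed to drugs for 96 hours; 0% = vehicle DMSO and 100% = high DMSO full killing control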); conditions: drug combinations, stronger effect = higher value
# [17] = growth inhibition of RCMB18 medulloblastoma cells, cell-based, cisplatin and BGB IC40 combos (AID 1671462; in the data active = inhibition above about 80%;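 note: cells exposed to compound for four days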); conditions: stronger effect = higher value
structure (smiles),measurement,setting,value
COc1cc2nccc(Oc3ccc(NC(=O)NC4CC4)c(Cl)c3)c2cc1C(N)=O,AC50,[1],2.09 µM (active)
same,AC50,[2],2.35 µM (active)
same,AC50,[3],4.69 µM (active)
same,AC50,[4],4.68 µM (active)
same,AC50,[5],2.35 µM (active)
same,fold change,"[6]; stronger effect = lower value, cell number ratio, induced over uninduced",0.924 (inactive)
same,fold change,[6]; measured here: relative caspase fold change +Dox/-Dox,1.21
same,cell count,"[6]; measured here: total cells with miR-34 induction, stronger effect = lower value",5580
same,cell count,[6]; measured here: total cells without miR-34 induction,6040
same,SSMD,[7],2.76
same,cell count,[7],6600
same,plate-normalised HSF1 focus index,[7],1.14 (inactive)
same,z-score,"[8]; MELAS cybrid survival, CellTiter-Glo 48 h, stronger effect = higher value",-0.303 (inactive)
same,z-score,"[8]; Rieske KO mouse fibroblast survival, CellTiter-Glo 72 h",0.105
same,viability,"[9]; at 0.000305 µM, OCI-C5x cells, with rucaparib 10 µM, 100% = cells with rucaparib alone",125% (inactive)
same,viability,"[9]; at 0.000305 µM, OCI-C5x cells, without rucaparib",110% (inactive)
same,viability,"[9]; at 0.000305 µM, OCI-P5x cells, with rucaparib 20 µM, 100% = cells with rucaparib alone",111% (inactive)
same,viability,"[9]; at 0.000305 µM, OCI-P5x cells, without rucaparib",105% (inactive)
same,viability,"[9]; at 0.00122 µM, OCI-C5x cells, with rucaparib 10 µM, 100% = cells with rucaparib alone",100% (inactive)
same,viability,"[9]; at 0.00122 µM, OCI-C5x cells, without rucaparib",110% (inactive)
same,viability,"[9]; at 0.00122 µM, OCI-P5x cells, with rucaparib 20 µM, 100% = cells with rucaparib alone",112% (inactive)
same,viability,"[9]; at 0.00122 µM, OCI-P5x cells, without rucaparib",114% (inactive)
same,viability,"[9]; at 0.00488 µM, OCI-C5x cells, with rucaparib 10 µM, 100% = cells with rucaparib alone",108% (inactive)
same,viability,"[9]; at 0.00488 µM, OCI-C5x cells, without rucaparib",103% (inactive)
same,viability,"[9]; at 0.00488 µM, OCI-P5x cells, with rucaparib 20 µM, 100% = cells with rucaparib alone",110% (inactive)
same,viability,"[9]; at 0.00488 µM, OCI-P5x cells, without rucaparib",112% (inactive)
same,viability,"[9]; at 0.0195 µM, OCI-C5x cells, with rucaparib 10 µM, 100% = cells with rucaparib alone",103% (inactive)
same,viability,"[9]; at 0.0195 µM, OCI-C5x cells, without rucaparib",113% (inactive)
same,viability,"[9]; at 0.0195 µM, OCI-P5x cells, with rucaparib 20 µM, 100% = cells with rucaparib alone",117% (inactive)
same,viability,"[9]; at 0.0195 µM, OCI-P5x cells, without rucaparib",114% (inactive)
same,viability,"[9]; at 0.0781 µM, OCI-C5x cells, with rucaparib 10 µM, 100% = cells with rucaparib alone",103% (inactive)
same,viability,"[9]; at 0.0781 µM, OCI-C5x cells, without rucaparib",112% (inactive)
same,viability,"[9]; at 0.0781 µM, OCI-P5x cells, with rucaparib 20 µM, 100% = cells with rucaparib alone",111% (inactive)
same,viability,"[9]; at 0.0781 µM, OCI-P5x cells, without rucaparib",111% (inactive)
same,viability,"[9]; at 0.313 µM, OCI-C5x cells, with rucaparib 10 µM, 100% = cells with rucaparib alone",108% (inactive)
same,viability,"[9]; at 0.313 µM, OCI-C5x cells, without rucaparib",110% (inactive)
same,viability,"[9]; at 0.313 µM, OCI-P5x cells, with rucaparib 20 µM, 100% = cells with rucaparib alone",108% (inactive)
same,viability,"[9]; at 0.313 µM, OCI-P5x cells, without rucaparib",110% (inactive)
same,viability,"[9]; at 1.25 µM, OCI-C5x cells, with rucaparib 10 µM, 100% = cells with rucaparib alone",126% (inactive)
same,viability,"[9]; at 1.25 µM, OCI-C5x cells, without rucaparib",111% (inactive)
same,viability,"[9]; at 1.25 µM, OCI-P5x cells, with rucaparib 20 µM, 100% = cells with rucaparib alone",119% (inactive)
same,viability,"[9]; at 1.25 µM, OCI-P5x cells, without rucaparib",112% (inactive)
same,viability,"[9]; at 5 µM, OCI-C5x cells, with rucaparib 10 µM, 100% = cells with rucaparib alone",142% (inactive)
same,viability,"[9]; at 5 µM, OCI-C5x cells, without rucaparib",111% (inactive)
same,viability,"[9]; at 5 µM, OCI-P5x cells, with rucaparib 20 µM, 100% = cells with rucaparib alone",91.4% (active)
same,viability,"[9]; at 5 µM, OCI-P5x cells, without rucaparib",88.9% (active)
Cc1[nH]c2ccccc2c1CCNCc1ccc(/C=C/C(=O)NO)cc1,AC50,[1],1.18 µM (active)
same,AC50,[2],0.132 µM (active)
same,AC50,[3],0.332 µM (active)
same,AC50,[4],0.166 µM (active)
same,AC50,[5],0.148 µM (active)
same,AC50,[10],0.166 µM (active)
same,SSMD,[7],-3.12
same,cell count,[7],7220
same,plate-normalised HSF1 focus index,[7],0.803 (inactive)
same,inhibition,"[11]; at 0.5 µM, stronger effect = higher value",42% (inactive) and 87.2% (active)
same,inhibition,"[11]; measured here: combination with BGB IC20, at 0.005 µM",-5.26% and -19.1%
same,inhibition,"[11]; measured here: combination with BGB IC40, at 0.005 µM",-17.3% and -29%
same,inhibition,"[11]; measured here: combination with BGB IC40, at 0.05 µM",-6.97% and -48.6%
same,inhibition,"[11]; measured here: combination with cisplatin, at 0.5 µM, stronger effect = higher value",84.3% and 119%
same,inhibition,"[11]; measured here: combination with cisplatin, at 5 µM, stronger effect = higher value",120% and 116%
same,inhibition,"[12]; BGB combo, at 5 µM",99.9% and 99.7%
same,inhibition,[12]; at 0.5 µM,99.7% (active) and 60.8% (inactive)
same,inhibition,"[12]; cisplatin combo, at 5 µM",99.9% and 100%
same,inhibition,"[12]; measured here: with BGB IC20 combination, at 0.5 µM",99.5% and 57.1%
same,inhibition,"[12]; measured here: with cisplatin IC20 combination, at 0.5 µM",99.8% and 58.2%
same,inhibition,"[12]; single agent, at 5 µM",99.9%
same,inhibition,"[13]; BGB IC20 combo, at 0.005 µM",86.9% and 15.5%
same,inhibition,"[13]; BGB IC40 combo, at 0.005 µM",98.3% and 28.4%
same,inhibition,"[13]; BGB IC40 combo, at 0.05 µM",99.9% and 97.7%
same,inhibition,[13]; at 0.5 µM,-9.68% (inactive) and -7.76% (inactive)
same,inhibition,"[13]; cisplatin combo, at 0.05 µM",99.9% and 97.7%
same,inhibition,"[13]; cisplatin combo, at 0.5 µM",-13.7% and 4.07%
same,inhibition,"[13]; cisplatin combo, at 5 µM",25.1% and -22.1%
same,inhibition,"[13]; measured here: 5 uM single agent, at 5 µM",26.1% and 8.36%
same,inhibition,[14]; at 0.5 µM,99.9% (active) and 73.4% (inactive)
same,inhibition,"[14]; measured here: with BGB IC20, at 0.5 µM",100% and 62.5%
same,inhibition,"[14]; measured here: with BGB IC20, at 5 µM",99.9% and 99.8%
same,inhibition,"[14]; measured here: with cisplatin IC20, at 0.5 µM",100% and 90.3%
same,inhibition,"[14]; measured here: with cisplatin IC20, at 5 µM",100%
same,inhibition,"[14]; single agent, at 5 µM",99.9% and 100%
same,inhibition,[15]; at 0.5 µM,68.6% (inactive) and 35.2% (inactive)
same,inhibition,"[15]; measured here: BGB combination, at 0.5 µM",60.4% and 26.7%
same,inhibition,"[15]; measured here: BGB combination, at 5 µM",70.3% and 56.2%
same,inhibition,"[15]; measured here: cisplatin combination, at 0.5 µM",66.3% and 33.8%
same,inhibition,"[15]; measured here: cisplatin combination, at 5 µM",80.8% and 74.3%
same,inhibition,[16]; at 0.5 µM,90.4% (active) and 65.9% (inactive)
same,inhibition,"[16]; cisplatin combination, at 0.5 µM",101% and 78.2%
same,inhibition,"[16]; cisplatin combination, at 5 µM",102% and 105%
same,inhibition,"[16]; measured here: BGB IC40 combination 0.05 uM, at 0.05 µM",52.7% and 3.36%
same,inhibition,"[16]; single agent, at 5 µM",109% and 106%
same,inhibition,[17]; at 0.5 µM,91% (active) and 38.1% (inactive)
same,inhibition,"[17]; cisplatin combo, at 5 µM",99% and 97.8%
same,inhibition,"[17]; measured here: BGB IC40 combination, at 0.05 µM",28.7% and -11.4%
same,inhibition,"[17]; measured here: combination with cisplatin, at 0.5 µM",95.9% and 50.4%
same,inhibition,"[17]; single agent, at 5 µM",97.1% and 93.2%
